# Results from PubChem BioAssay AID1159580 (chemical genetic matrix, 2015).
# The campaign covered roughly 5,500 compounds. About 2,000 (36%) were called active. Another 18% or so got no clear call; they are omitted. The list shows a part of the results. Values without a mark were called inactive. No stated cut-off is given here; in the data, active means normalized growth mostly below about 0.91 (no sharp cut-off); inconclusive means no clear call, values can overlap the other calls; inactive means mostly above about 0.92.
# Experiment: chemical genetic growth profiling, strain panel (AID 1159580);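 further: tested at 20 µM; growth read once vehicle control cultures reached saturation at 30 °C; 1 = growth at the plate median or of vehicle wells; lower values mean less growth of the strain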
# Settings: growth OD
smiles,measurement,setting,value
COP(=S)(OC)Oc1ccc(SC)c(C)c1,normalized growth,"S. cerevisiae deletion strains, locus YJR075W, strain HOC1, active compounds read low",1.01
same,normalized growth,"S. cerevisiae deletion strains, locus YKL009W, strain mrt4, active compounds read low",0.942
same,normalized growth,"S. cerevisiae deletion strains, locus YKL068W, active compounds read low",0.996
same,normalized growth,"S. cerevisiae deletion strains, locus YKL085W, strain MDH1 (second series), active compounds read low",0.999
same,normalized growth,"S. cerevisiae deletion strains, locus YKL085W, strain MDH1, active compounds read low",0.999
same,normalized growth,"S. cerevisiae deletion strains, locus YKL160W, strain elf1, active compounds read low",0.999
same,normalized growth,"S. cerevisiae deletion strains, locus YKL190W, strain CNB1, active compounds read low",1
same,normalized growth,"S. cerevisiae deletion strains, locus YKR001C, strain vps1, active compounds read low",0.986
same,normalized growth,"S. cerevisiae deletion strains, locus YKR026C, strain gcn3, active compounds read low",1.01
same,normalized growth,"S. cerevisiae deletion strains, locus YKR091W, strain srl3, active compounds read low",0.995
same,normalized growth,"S. cerevisiae deletion strains, locus YLL001W, strain dnm1, active compounds read low",0.986
same,normalized growth,"S. cerevisiae deletion strains, locus YLL026W, active compounds read low",0.972
same,normalized growth,"S. cerevisiae deletion strains, locus YLL041C, strain sdh2, active compounds read low",1
same,normalized growth,"S. cerevisiae deletion strains, locus YLR027C, strain aat2, active compounds read low",0.988
same,normalized growth,"S. cerevisiae deletion strains, locus YLR039C, strain RIC1, active compounds read low",1.02
same,normalized growth,"S. cerevisiae deletion strains, locus YLR058C, strain SHM2, active compounds read low",1.01
same,normalized growth,"S. cerevisiae deletion strains, locus YLR102C, strain apc9, active compounds read low",0.985
same,normalized growth,"S. cerevisiae deletion strains, locus YLR221C, strain rsa3, active compounds read low",0.92
same,normalized growth,"S. cerevisiae deletion strains, locus YLR258W, strain gsy2, active compounds read low",0.979
same,normalized growth,"S. cerevisiae deletion strains, locus YLR262C, strain YPT6 (second series), active compounds read low",0.949
same,normalized growth,"S. cerevisiae deletion strains, locus YLR262C, strain YPT6, active compounds read low",1.01
same,normalized growth,"S. cerevisiae deletion strains, locus YLR268W, strain sec22, active compounds read low",0.996
same,normalized growth,"S. cerevisiae deletion strains, locus YLR320W, strain mms22, active compounds read low",0.857 (active)
same,normalized growth,"S. cerevisiae deletion strains, locus YLR330W, strain CHS5, active compounds read low",1.01
same,normalized growth,"S. cerevisiae deletion strains, locus YLR342W, strain FKS1 (second series), active compounds read low",0.985
same,normalized growth,"S. cerevisiae deletion strains, locus YLR342W, strain FKS1, active compounds read low",0.997
same,normalized growth,"S. cerevisiae deletion strains, locus YLR357W, strain rsc2, active compounds read low",1.1
same,normalized growth,"S. cerevisiae deletion strains, locus YLR370C, strain arc18, active compounds read low",1.06
same,normalized growth,"S. cerevisiae deletion strains, locus YLR371W, strain rom2, active compounds read low",0.989
same,normalized growth,"S. cerevisiae deletion strains, locus YLR384C, strain iki3, active compounds read low",1.02
same,normalized growth,"S. cerevisiae deletion strains, locus YLR418C, strain cdc73, active compounds read low",0.984
same,normalized growth,"S. cerevisiae deletion strains, locus YML016C, strain PPZ1, active compounds read low",1.02
same,normalized growth,"S. cerevisiae deletion strains, locus YML032C, strain rad52, active compounds read low",0.979
same,normalized growth,"S. cerevisiae deletion strains, locus YML120C, strain ndi1, active compounds read low",0.997
same,normalized growth,"S. cerevisiae deletion strains, locus YML124C, strain tub3, active compounds read low",0.985
same,normalized growth,"S. cerevisiae deletion strains, locus YMR058W, strain fet3, active compounds read low",0.987
same,normalized growth,"S. cerevisiae deletion strains, locus YMR078C, strain ctf18, active compounds read low",0.975
same,normalized growth,"S. cerevisiae deletion strains, locus YMR125W, strain sto1, active compounds read low",1.05
same,normalized growth,"S. cerevisiae deletion strains, locus YMR129W, active compounds read low",1.01
same,normalized growth,"S. cerevisiae deletion strains, locus YMR205C, strain PFK2, active compounds read low",0.947
same,normalized growth,"S. cerevisiae deletion strains, locus YMR223W, strain ubp8, active compounds read low",0.982
same,normalized growth,"S. cerevisiae deletion strains, locus YMR231W, strain pep5, active compounds read low",1
same,normalized growth,"S. cerevisiae deletion strains, locus YMR263W, strain SAP30, active compounds read low",1.01
same,normalized growth,"S. cerevisiae deletion strains, locus YMR307W, strain GAS1, active compounds read low",0.908
same,normalized growth,"S. cerevisiae deletion strains, locus YNL067W, strain RPL9B, active compounds read low",1.01
same,normalized growth,"S. cerevisiae deletion strains, locus YNL071W, strain lat1, active compounds read low",0.879 (active)
same,normalized growth,"S. cerevisiae deletion strains, locus YNL128W, strain TEP1, active compounds read low",1.02
same,normalized growth,"S. cerevisiae deletion strains, locus YNL153C, strain GIM3, active compounds read low",1.02
same,normalized growth,"S. cerevisiae deletion strains, locus YNL209W, strain ssb2, active compounds read low",1.01
same,normalized growth,"S. cerevisiae deletion strains, locus YNL233W, strain BNI4, active compounds read low",0.998
same,normalized growth,"S. cerevisiae deletion strains, locus YNL248C, strain rpa49, active compounds read low",0.967
same,normalized growth,"S. cerevisiae deletion strains, locus YNL250W, strain rad50, active compounds read low",0.987
same,normalized growth,"S. cerevisiae deletion strains, locus YNL271C, strain bni1, active compounds read low",0.989
same,normalized growth,"S. cerevisiae deletion strains, locus YNL298W, strain CLA4, active compounds read low",0.981
same,normalized growth,"S. cerevisiae deletion strains, locus YNL307C, strain MCK1, active compounds read low",0.979
same,normalized growth,"S. cerevisiae deletion strains, locus YNL322C, strain KRE1 (second series), active compounds read low",1.01
same,normalized growth,"S. cerevisiae deletion strains, locus YNL322C, strain KRE1, active compounds read low",1.02
same,normalized growth,"S. cerevisiae deletion strains, locus YNR049C, strain mso1, active compounds read low",1
same,normalized growth,"S. cerevisiae deletion strains, locus YNR052C, strain pop2, active compounds read low",0.984
same,normalized growth,"S. cerevisiae deletion strains, locus YOL006C, strain TOP1, active compounds read low",1.01
same,normalized growth,"S. cerevisiae deletion strains, locus YOL012C, strain htz1",1.06
same,normalized growth,"S. cerevisiae deletion strains, locus YOL147C, strain pex11, active compounds read low",0.985
same,normalized growth,"S. cerevisiae deletion strains, locus YOR001W, strain rrp6, active compounds read low",0.99
same,normalized growth,"S. cerevisiae deletion strains, locus YOR061W, strain CKA2, active compounds read low",1.01
same,normalized growth,"S. cerevisiae deletion strains, locus YOR069W, strain VPS5, active compounds read low",1.01
same,normalized growth,"S. cerevisiae deletion strains, locus YOR070C, strain gyp1, active compounds read low",0.978
same,normalized growth,"S. cerevisiae deletion strains, locus YOR080W, strain dia2, active compounds read low",1.03
same,normalized growth,"S. cerevisiae deletion strains, locus YOR083W, strain WHI5, active compounds read low",0.951
same,normalized growth,"S. cerevisiae deletion strains, locus YOR106W, strain vam3, active compounds read low",0.968
same,normalized growth,"S. cerevisiae deletion strains, locus YOR136W, strain idh2, active compounds read low",0.985
same,normalized growth,"S. cerevisiae deletion strains, locus YOR144C, strain elg1, active compounds read low",0.992
same,normalized growth,"S. cerevisiae deletion strains, locus YOR184W, strain ser1, active compounds read low",0.958
same,normalized growth,"S. cerevisiae deletion strains, locus YOR265W, strain rbl2, active compounds read low",1.01
same,normalized growth,"S. cerevisiae deletion strains, locus YOR270C, strain vph1, active compounds read low",0.791
same,normalized growth,"S. cerevisiae deletion strains, locus YOR290C, strain snf2, active compounds read low",0.994
same,normalized growth,"S. cerevisiae deletion strains, locus YOR316C, strain cot1, active compounds read low",0.992
same,normalized growth,"S. cerevisiae deletion strains, locus YPL051W, strain arl3, active compounds read low",0.96
same,normalized growth,"S. cerevisiae deletion strains, locus YPL055C, strain LGE1, active compounds read low",1.01
same,normalized growth,"S. cerevisiae deletion strains, locus YPL078C, strain atp4, active compounds read low",0.988
same,normalized growth,"S. cerevisiae deletion strains, locus YPL106C, strain sse1, active compounds read low",1.08
same,normalized growth,"S. cerevisiae deletion strains, locus YPL240C, strain hsp82, active compounds read low",1.03
same,normalized growth,"S. cerevisiae deletion strains, locus YPL241C, strain CIN2, active compounds read low",1.01
same,normalized growth,"S. cerevisiae deletion strains, locus YPR119W, strain clb2, active compounds read low",0.981
same,normalized growth,"S. cerevisiae deletion strains, locus YPR141C, strain kar3, active compounds read low",0.988
same,normalized growth,"S. cerevisiae deletion strains, locus YPR163C, strain tif3, active compounds read low",0.98
same,normalized growth,"S. cerevisiae deletion strains, locus YPR167C, strain met16, active compounds read low",0.983
same,normalized growth,"S. cerevisiae deletion strains, strain wtn01, active compounds read low",0.989
same,normalized growth,"S. cerevisiae strains, strain wild type, active compounds read low",1.01
